PubChem BioAssay
Inconclusive results are not listed. Activity calls are given as the source filed them. Unless noted, no stated cut-off is given here; in the data, active means percent of DMSO control GFP below about 86%; inactive means the rest, inconclusive results apart.

How the values were obtained:
[1] = yeast TOR pathway RPL19A-GFP modulators, primary screen, cell-based, S. cerevisiae, multiplex flow cytometry (AID 1862);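 further: lower values mimic rapamycin by blocking the RPL19A rise seen in DMSO cells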; settings: S. cerevisiae RPL19A-GFP strain, flow cytometry fluorescence, 3 h; at 10 µM; stronger effect = lower value
[2] = modulators of MEP2-GFP levels in yeast, primary screen, S. cerevisiae, multiplex flow cytometry (AID 1867;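 active means GFP response, as percent of the DMSO control, above the screen-wide mean plus 3 SD, about 139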;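 further: median GFP channel fluorescence of barcode-gated MEP2-GFP cells measured by flow cytometry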); settings: S. cerevisiae MEP2-GFP strain, 3 h, at 10 µM, stronger effect = higher value, 100% means same as DMSO wells
[3] = modulators of CIT2-GFP expression in yeast, primary screen, S. cerevisiae, GFP fusion, multiplex flow cytometry (AID 1870;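 active means percent response above a set limit, the screen-wide mean plus 3 SD, cut at about 130% in these data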;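 further: barcoded CIT2-GFP strain pooled with four other GFP strains with rapamycin as positive control; median GFP fluorescence per well over plate mean of DMSO wells so 100% = DMSO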); settings: 3 h, at 10 µM, stronger effect = higher value
[4] = modulators of LAP4-GFP expression in yeast, primary screen, S. cerevisiae, multiplex flow cytometry (AID 1873;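 active means GFP signal, as percent of the solvent control, above the screen mean plus 3 SD, about 149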); settings: 3 h, at 10 µM, stronger effect = higher value
[5] = modulators of AGP1-GFP expression in yeast TOR pathway, primary screen, cell-based, multiplex flow cytometry, S. cerevisiae (AID 1887;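 active means GFP signal above the screen-wide mean plus 3 SD, that is over about 124.5% of the solvent control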;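 further: AGP1-GFP fusion strain of S. cerevisiae within a five-strain barcoded multiplex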); settings: 3 h, at 10 µM, stronger effect = higher value
[6] = RPL19A-GFP modulators, yeast TOR pathway, confirmation, cell-based, S. cerevisiae, flow cytometry, cherry picks, mother/daughter gates (AID 2270;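 active means GFP response below 50% of the DMSO control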); settings: S. cerevisiae RPL19A-GFP strain, 3 h, at 10 µM, stronger effect = lower value, 100 = same GFP as DMSO wells
[7] = LAP4-GFP expression modulators in yeast, confirmation, cell-based, cherry picks, flow cytometry, mother/daughter gates (AID 2271;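 active means GFP response above 150% of the DMSO control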;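 further: ratio of sample to DMSO plate mean so 100% equals DMSO level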); settings: S. cerevisiae LAP4-GFP strain, 3 h, at 10 µM, stronger effect = higher value, 100 means same as DMSO control
[8] = modulators of MEP2-GFP levels in yeast, confirmation, S. cerevisiae, flow cytometry GFP, cherry picks (AID 2272;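 active means GFP response above 150% of the DMSO control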;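 further: ratio of well signal to plate DMSO mean so 100% equals DMSO level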); settings: S. cerevisiae MEP2-GFP strain, 3 h, at 10 µM, stronger effect = higher value
[9] = modulators of CIT2-GFP expression in yeast, confirmation, S. cerevisiae, GFP fusion, cherry picks, mother/daughter gates (AID 2274;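 active means GFP response above 150% of the DMSO level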); settings: S. cerevisiae CIT2-GFP strain, flow cytometry, 3 h, at 10 µM, stronger effect = higher value
[10] = inhibitors of CD8+ T cell-vesicle binding, pilot screen, LFA-1/ICAM-1 modulator project, MLPCN validation set, flow cytometry (AID 2523;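 active means response below a set limit, under 55% cells CD8-positive and vesicle-bound, and CD8 cells' 90th-percentile brightness under 279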;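 on vesicle binding response: mean PE anti-B7-1 fluorescence of CD8+ cells relative to row control; 100% = QL9-loaded vesicles with DMSO vehicle in the same plate row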); settings: 2C mouse CD8+ T cells, at 7 µM, stronger effect = lower value; double positive events: measured here: CD8+/vesicle+ event percentage
[11] = target: Integrin beta-1 (Homo sapiens) + Integrin alpha-4 (Homo sapiens) (UniProt P13612+P05556); test: inhibition of HUTS-21 binding to VLA-4, pilot screen, VLA-4 allosteric modulator project, U937 cells, HUTS-21 mAb, flow cytometry, validation set (AID 2674;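 active means inhibition above 50%, about 3 SD of the validation set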;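 further: antibody binding induced by the VLA-4 ligand LDV present at three times its Kd; 0% = LDV ligand with antibody and no compound and 100% = antibody without LDV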); settings: HUTS-21 LIBS mAb binding, at 6.7 µM, stronger effect = higher value, binding induced by LDV ligand
Integrin beta-1 (Homo sapiens) + Integrin alpha-4 (Homo sapiens), sequence (P05556 whole entry, looked up): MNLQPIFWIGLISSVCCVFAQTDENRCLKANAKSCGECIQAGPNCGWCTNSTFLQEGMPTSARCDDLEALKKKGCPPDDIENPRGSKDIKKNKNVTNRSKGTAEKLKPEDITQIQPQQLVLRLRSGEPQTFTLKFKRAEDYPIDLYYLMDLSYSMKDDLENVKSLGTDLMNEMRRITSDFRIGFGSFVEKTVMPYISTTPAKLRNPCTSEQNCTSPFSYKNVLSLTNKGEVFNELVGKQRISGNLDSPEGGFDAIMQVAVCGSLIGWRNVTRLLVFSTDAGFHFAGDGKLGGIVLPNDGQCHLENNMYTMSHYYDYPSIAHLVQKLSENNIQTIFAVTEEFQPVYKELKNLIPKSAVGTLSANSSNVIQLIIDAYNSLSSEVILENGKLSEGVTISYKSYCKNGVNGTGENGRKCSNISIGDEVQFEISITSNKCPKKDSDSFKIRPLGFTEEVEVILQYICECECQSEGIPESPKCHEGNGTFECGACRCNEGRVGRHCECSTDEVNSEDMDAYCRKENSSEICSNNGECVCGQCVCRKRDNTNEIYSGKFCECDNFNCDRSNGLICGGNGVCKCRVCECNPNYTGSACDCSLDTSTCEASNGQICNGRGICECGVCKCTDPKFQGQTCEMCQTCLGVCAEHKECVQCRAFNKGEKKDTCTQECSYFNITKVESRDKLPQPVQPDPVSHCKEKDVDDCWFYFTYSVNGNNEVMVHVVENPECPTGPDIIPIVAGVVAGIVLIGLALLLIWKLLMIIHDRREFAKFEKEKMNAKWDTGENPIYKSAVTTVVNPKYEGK
Integrin beta-1 (Homo sapiens) + Integrin alpha-4 (Homo sapiens), sequence (P13612 whole entry, looked up): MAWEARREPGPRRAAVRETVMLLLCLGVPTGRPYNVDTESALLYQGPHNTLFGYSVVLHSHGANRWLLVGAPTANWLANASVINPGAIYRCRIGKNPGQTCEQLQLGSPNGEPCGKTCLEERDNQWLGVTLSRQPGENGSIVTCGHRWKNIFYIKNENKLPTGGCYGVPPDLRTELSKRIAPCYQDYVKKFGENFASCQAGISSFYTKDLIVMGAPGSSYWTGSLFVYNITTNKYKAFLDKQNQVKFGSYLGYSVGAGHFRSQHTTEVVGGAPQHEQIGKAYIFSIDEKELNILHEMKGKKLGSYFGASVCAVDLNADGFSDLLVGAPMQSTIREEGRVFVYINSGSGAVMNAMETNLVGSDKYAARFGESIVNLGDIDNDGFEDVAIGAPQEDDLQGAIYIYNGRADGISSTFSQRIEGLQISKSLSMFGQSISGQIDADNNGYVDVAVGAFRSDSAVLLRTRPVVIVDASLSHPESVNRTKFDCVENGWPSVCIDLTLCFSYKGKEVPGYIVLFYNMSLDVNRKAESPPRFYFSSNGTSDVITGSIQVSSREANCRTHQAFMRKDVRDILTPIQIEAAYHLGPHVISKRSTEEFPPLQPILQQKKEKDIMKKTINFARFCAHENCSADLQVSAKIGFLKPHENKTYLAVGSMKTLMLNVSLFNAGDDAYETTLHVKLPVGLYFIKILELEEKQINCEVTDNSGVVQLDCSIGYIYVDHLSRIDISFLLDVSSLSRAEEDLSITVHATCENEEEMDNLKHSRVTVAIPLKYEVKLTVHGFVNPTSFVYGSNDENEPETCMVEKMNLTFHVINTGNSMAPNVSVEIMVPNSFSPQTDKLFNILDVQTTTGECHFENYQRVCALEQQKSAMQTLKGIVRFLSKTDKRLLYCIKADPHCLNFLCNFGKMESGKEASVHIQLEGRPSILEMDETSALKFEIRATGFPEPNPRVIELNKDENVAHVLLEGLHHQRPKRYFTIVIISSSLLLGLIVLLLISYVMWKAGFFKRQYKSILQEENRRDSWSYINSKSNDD

[12] = superoxide lowering in aged yeast cells, pilot screen, validation compound set (AID 2706;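 active means superoxide response below 65% of plate, a cut near 3 SD across the whole screen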;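 further: yeast exposed to compound for one week at 30 degrees C before staining; 100% = mean of all compound wells on the same plate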); settings: S. cerevisiae aging, superoxide DHE fluorescence; at 10 µM; stronger effect = lower value
[13] = target: Beta-adrenergic receptor kinase 1 (Homo sapiens) (UniProt P25098); test: GRK2 binders displacing RNA aptamer, biochemical, validation, human GRK2, bead flow cytometry (AID 488806;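 active means aptamer binding inhibition above 30%, about 3 SD of noise from non-fluorescent compounds; inactive means inhibition at or below 30%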); settings: bead-bound GRK2, FAM-aptamer displacement, at 10 µM, stronger effect = higher value
Beta-adrenergic receptor kinase 1 (Homo sapiens), sequence (P25098 whole entry, looked up): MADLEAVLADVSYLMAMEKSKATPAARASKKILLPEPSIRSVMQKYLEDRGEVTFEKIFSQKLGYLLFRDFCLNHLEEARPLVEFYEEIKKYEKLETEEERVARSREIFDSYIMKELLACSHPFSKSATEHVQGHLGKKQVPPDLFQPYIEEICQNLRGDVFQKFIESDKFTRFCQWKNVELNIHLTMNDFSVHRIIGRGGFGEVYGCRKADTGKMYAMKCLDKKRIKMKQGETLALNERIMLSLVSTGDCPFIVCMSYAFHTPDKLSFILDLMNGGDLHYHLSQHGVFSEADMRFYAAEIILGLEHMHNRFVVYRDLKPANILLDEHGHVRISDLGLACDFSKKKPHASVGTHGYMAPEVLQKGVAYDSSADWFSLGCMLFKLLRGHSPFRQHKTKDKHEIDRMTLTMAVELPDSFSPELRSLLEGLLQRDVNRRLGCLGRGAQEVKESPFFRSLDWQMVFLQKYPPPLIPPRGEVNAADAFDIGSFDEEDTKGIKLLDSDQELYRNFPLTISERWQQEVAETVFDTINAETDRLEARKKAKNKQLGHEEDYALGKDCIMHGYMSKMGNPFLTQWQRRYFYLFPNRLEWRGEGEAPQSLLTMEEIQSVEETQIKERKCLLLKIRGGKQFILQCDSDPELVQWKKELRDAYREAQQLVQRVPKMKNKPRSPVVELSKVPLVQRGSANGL

[14] = target: Beta-2 adrenergic receptor (Homo sapiens) (UniProt P07550); test: beta2AR agonists driving receptor internalization, pilot screen, cell-based, FAP fluorogen, flow cytometry, validation set (AID 504459;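 active means percent response above 42, roughly 3 SD of non-fluorescent test compounds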;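 further: agonist-driven loss of surface beta2AR via internalization measured by FAP dye flow cytometry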); settings: Am2.2-beta2AR cells, FAP surface receptor flow cytometry; at 10 µM; stronger effect = higher value
Beta-2 adrenergic receptor (Homo sapiens), sequence (P07550 whole entry, looked up): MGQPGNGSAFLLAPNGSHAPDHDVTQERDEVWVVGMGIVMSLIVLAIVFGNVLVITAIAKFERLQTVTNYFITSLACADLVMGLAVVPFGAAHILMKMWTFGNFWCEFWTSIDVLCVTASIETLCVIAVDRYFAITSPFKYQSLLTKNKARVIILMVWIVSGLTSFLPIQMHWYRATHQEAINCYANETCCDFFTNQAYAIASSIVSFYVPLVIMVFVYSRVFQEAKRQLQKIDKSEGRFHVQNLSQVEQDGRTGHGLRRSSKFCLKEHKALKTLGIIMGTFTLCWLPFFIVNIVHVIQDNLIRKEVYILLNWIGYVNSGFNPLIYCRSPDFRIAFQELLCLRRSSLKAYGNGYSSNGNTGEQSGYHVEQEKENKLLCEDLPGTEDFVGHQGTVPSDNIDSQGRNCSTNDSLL

[15] = target: AP-2 complex subunit beta (Homo sapiens) (UniProt P63010); test: inhibitors of arrestin peptide binding to AP2, pilot screen, biochemical, validation set, GST-AP2 beads, flow cytometry (AID 504541;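 active means inhibition above 54%, about 3 SD of non-fluorescent compounds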;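 further: AP2 carries R879A mutation and is captured from E. coli lysate; bead-bound FITC arrestin peptide fluorescence measuring arrestin peptide binding to AP2; 0% = DMSO wells and 100% = excess unlabeled arrestin peptide control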); settings: FITC arrestin peptide, at 10 µM, stronger effect = higher value, AP2 beta2 appendage fragment, R879A mutant
AP-2 complex subunit beta (Homo sapiens), sequence (P63010 whole entry, looked up, the tested form may be a part, one chain of several): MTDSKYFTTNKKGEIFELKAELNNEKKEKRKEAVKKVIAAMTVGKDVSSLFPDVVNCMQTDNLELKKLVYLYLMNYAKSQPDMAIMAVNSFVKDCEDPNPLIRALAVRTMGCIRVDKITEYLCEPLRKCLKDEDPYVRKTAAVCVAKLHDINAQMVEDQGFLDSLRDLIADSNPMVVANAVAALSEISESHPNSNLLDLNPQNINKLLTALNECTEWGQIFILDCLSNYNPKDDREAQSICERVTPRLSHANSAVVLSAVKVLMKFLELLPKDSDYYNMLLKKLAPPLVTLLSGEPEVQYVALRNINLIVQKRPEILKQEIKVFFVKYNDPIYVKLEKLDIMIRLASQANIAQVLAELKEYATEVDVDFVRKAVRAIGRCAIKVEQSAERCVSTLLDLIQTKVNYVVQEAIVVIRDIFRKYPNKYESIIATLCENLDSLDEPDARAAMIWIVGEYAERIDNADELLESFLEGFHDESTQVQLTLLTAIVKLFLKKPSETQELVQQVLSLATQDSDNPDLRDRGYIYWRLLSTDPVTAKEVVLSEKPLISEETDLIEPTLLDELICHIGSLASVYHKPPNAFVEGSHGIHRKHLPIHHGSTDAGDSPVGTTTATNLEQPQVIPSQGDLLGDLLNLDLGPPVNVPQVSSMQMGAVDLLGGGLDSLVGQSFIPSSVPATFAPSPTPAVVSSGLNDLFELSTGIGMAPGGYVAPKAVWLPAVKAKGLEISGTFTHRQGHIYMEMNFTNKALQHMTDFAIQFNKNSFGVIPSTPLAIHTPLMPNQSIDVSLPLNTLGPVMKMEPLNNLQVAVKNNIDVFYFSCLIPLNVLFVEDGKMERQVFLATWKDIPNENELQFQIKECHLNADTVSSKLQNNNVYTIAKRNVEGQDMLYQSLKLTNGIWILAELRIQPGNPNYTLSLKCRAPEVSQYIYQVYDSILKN

[16] = yeast V-ATPase proton transport modulators, S. cerevisiae, pHLuorin, HTS validation (AID 504600; in the data active means response above about 15%;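 further: plate controls were DMSO for no effect and reference compound for full effect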); settings: S. cerevisiae pHLuorin cytosolic pH, at 10 µM, stronger effect = higher value
[17] = tested on: anti-desmoglein-3 scFv antibody binding to human DSG3; test: inhibitors of anti-DSG3 scFv binding to DSG3, pilot screen, biochemical, validation compound set, bead-based, flow cytometry (AID 588368;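 active means binding below the plate cutoff, the plate median minus 3 SD, with a reading above zero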;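 further: signal is the median channel fluorescence of bead-bound GFP antibody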); settings: Protein G beads, DSG3-Fc, scFv-GFP binding, at 10 µM, stronger effect = lower value
[18] = inhibitors of fungal efflux pumps CDR1, CDR2, MDR1, pilot screen, validation compound set, multiplex, phenotypic (AID 588506;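 active means efflux inhibition above 0.42, the validation set average plus 4 SD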;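 further: Nile Red retained in cells so higher fluorescence means more efflux inhibition; 0 = negative control wells and 1 = enniatin B 25 µM full block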); settings: S. cerevisiae pump-expressing triplex, Nile Red efflux flow cytometry; at 10 µM; stronger effect = higher value; the pumps come from Candida albicans
[19] = target: ATP-binding cassette sub-family B member 6 (Homo sapiens) (UniProt Q9NP58); test: ABCB6 transporter inhibitors, pilot screen, K562-ABCB6 cells, flow cytometry, validation set (AID 588550;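 active means inhibition above the screen-wide mean plus 3 SD, about 51%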;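 further: 0% = DMSO wells and 100% = benzethonium chloride 70 µM positive control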); settings: K562-ABCB6 porphyrin accumulation, 1 h, at 10 µM, stronger effect = higher value
ATP-binding cassette sub-family B member 6 (Homo sapiens), sequence (Q9NP58 whole entry, looked up): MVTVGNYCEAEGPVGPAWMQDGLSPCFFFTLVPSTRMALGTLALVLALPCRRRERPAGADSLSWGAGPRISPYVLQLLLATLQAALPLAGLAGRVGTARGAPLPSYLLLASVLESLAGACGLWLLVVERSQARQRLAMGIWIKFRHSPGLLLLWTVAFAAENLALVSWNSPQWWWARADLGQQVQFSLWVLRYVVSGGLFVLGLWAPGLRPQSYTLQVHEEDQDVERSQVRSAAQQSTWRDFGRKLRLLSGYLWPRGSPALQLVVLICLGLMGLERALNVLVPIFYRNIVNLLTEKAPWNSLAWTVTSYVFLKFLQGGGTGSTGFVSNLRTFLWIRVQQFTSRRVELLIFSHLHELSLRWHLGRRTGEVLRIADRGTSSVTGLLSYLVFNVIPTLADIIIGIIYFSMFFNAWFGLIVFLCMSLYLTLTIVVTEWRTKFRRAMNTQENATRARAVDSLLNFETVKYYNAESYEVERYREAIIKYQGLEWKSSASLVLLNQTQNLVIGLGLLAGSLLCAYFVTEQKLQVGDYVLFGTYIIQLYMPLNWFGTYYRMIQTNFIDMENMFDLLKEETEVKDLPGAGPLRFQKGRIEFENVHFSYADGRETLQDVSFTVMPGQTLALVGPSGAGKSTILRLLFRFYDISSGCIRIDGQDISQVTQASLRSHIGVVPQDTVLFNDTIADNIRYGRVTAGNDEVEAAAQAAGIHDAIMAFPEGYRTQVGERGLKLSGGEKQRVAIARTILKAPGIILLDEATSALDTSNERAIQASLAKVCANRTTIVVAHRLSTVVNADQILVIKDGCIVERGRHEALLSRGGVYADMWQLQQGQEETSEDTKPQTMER

[20] = promoters of myeloid differentiation in arrested cells, primary screen, cell-based, GFP/MAC1 double positive, flow cytometry, validation set (AID 588685;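 active means differentiation response of at least 50%, scaled between solvent and reference control, from cells with both markers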;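 further: compound exposure lasts four days before antibody staining and flow analysis; 0% = DMSO wells and 100% = 5 µM fulvestrant positive control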); settings: ER-HoxA9 marrow cells, stronger effect = higher value, normalized: vehicle 0, fulvestrant 100
[21] = measured here: daughter cell gate
[22] = measured here: mother cell gate
[23] = measured here: daughter cell gate response
[24] = measured here: mother cell gate response

CN(C)CCN(Cc1ccccc1)c1ccccn1
inactive: percent of DMSO control GFP [1] 94.8% | percent response of DMSO control [3] 97.9% | GFP response vs DMSO [4] 85.3% | GFP response, % of DMSO [5] 93.3% | GFP response vs DMSO [6] 96.8% | GFP response relative to DMSO [7] 101% | GFP response vs DMSO [8] 100% | GFP response, % of DMSO [9] 98.3% | vesicle binding response [10] 269% | inhibition [11] -6.15% | superoxide response (% of plate) [12] 95.6% | aptamer binding inhibition [13] 1% | response [14] 1.51% | inhibition [15] 49.6% | response [16] -5.5% | binding (% of control) [17] 103% | differentiation response [20] -1.64%
62.3%: double positive events [10]
active: GFP response vs DMSO [2] 140% | efflux inhibition (fraction of control) [18] 0.48 | inhibition [19] 113%
98.5%: GFP response, % of DMSO [9, 22]
99.3%: GFP response relative to DMSO [7, 24]
99.1%: GFP response, % of DMSO [9, 21]
98.1%: GFP response vs DMSO [6, 21]
97.9%: GFP response vs DMSO [6, 22]
99.2%: GFP response relative to DMSO [7, 23]

CC(=O)[C@H]1CC[C@H]2[C@@H]3CCC4=CC(=O)CC[C@]4(C)[C@H]3[C@H](O)C[C@]12C
99.3%: GFP response vs DMSO [6, 21]
active: GFP response vs DMSO [2] 147%
99.7%: GFP response vs DMSO [6, 22]
57.7%: double positive events [10]
98.5%: GFP response relative to DMSO [7, 24]
102%: GFP response relative to DMSO [7, 23] | GFP response, % of DMSO [9, 21]
99.1%: GFP response, % of DMSO [9, 22]
inactive: percent of DMSO control GFP [1] 93% | percent response of DMSO control [3] 99.2% | GFP response vs DMSO [4] 85.3% | GFP response, % of DMSO [5] 93.3% | GFP response vs DMSO [6] 99.1% | GFP response relative to DMSO [7] 100% | GFP response vs DMSO [8] 97.5% | GFP response, % of DMSO [9] 101% | vesicle binding response [10] 64.9% | inhibition [11] -20.7% | superoxide response (% of plate) [12] 109% | aptamer binding inhibition [13] 3% | response [14] 0.15% | inhibition [15] 16.3% | response [16] -2.3% | binding (% of control) [17] 97.4% | efflux inhibition (fraction of control) [18] 0.12 | inhibition [19] 2% | differentiation response [20] 4.09%

COc1cc(/C=C/C(=O)CC(=O)/C=C/c2ccc(O)c(OC)c2)ccc1O
inactive: percent of DMSO control GFP [1] 117% | GFP response vs DMSO [2] 114% | GFP response vs DMSO [4] 114% | GFP response, % of DMSO [5] 95.1% | GFP response vs DMSO [6] 105% | GFP response relative to DMSO [7] 93.8% | GFP response vs DMSO [8] 111% | GFP response, % of DMSO [9] 111% | vesicle binding response [10] 39.9% | aptamer binding inhibition [13] 6% | response [14] -195% | inhibition [15] 14.9% | response [16] -4.77% | binding (% of control) [17] 129% | efflux inhibition (fraction of control) [18] 0.24 | inhibition [19] -398% | differentiation response [20] 18.8%
active: percent response of DMSO control [3] 135%
61.2%: double positive events [10]

c1cnc2c(c1)ccc1cccnc12
117%: GFP response relative to DMSO [7, 24] | GFP response, % of DMSO [9, 21]
59.5%: double positive events [10]
107%: GFP response, % of DMSO [9, 22]
active: GFP response vs DMSO [4] 174%
100%: GFP response vs DMSO [6, 21] | GFP response vs DMSO [6, 22]
inactive: percent of DMSO control GFP [1] 98.9% | GFP response vs DMSO [2] 107% | percent response of DMSO control [3] 96.4% | GFP response, % of DMSO [5] 117% | GFP response vs DMSO [6] 101% | GFP response relative to DMSO [7] 116% | GFP response vs DMSO [8] 112% | GFP response, % of DMSO [9] 111% | vesicle binding response [10] 192% | inhibition [11] 19.3% | superoxide response (% of plate) [12] 77.1% | aptamer binding inhibition [13] 8% | response [14] -45.4% | inhibition [15] 10.3% | response [16] 9.34% | binding (% of control) [17] 105% | efflux inhibition (fraction of control) [18] -0.13 | inhibition [19] 4% | differentiation response [20] -0.06%
116%: GFP response relative to DMSO [7, 23]

C[C@]12CCC(=O)C=C1CC[C@@H]1[C@@H]2[C@@H](O)C[C@@]2(C)[C@H]1CC[C@]2(O)C(=O)CO
102%: GFP response vs DMSO [6, 21]
105%: GFP response, % of DMSO [9, 22]
98.7%: GFP response relative to DMSO [7, 23]
99.7%: GFP response, % of DMSO [9, 21]
58.4%: double positive events [10]
98.3%: GFP response relative to DMSO [7, 24]
104%: GFP response vs DMSO [6, 22]
inactive: percent of DMSO control GFP [1] 108% | GFP response vs DMSO [2] 105% | percent response of DMSO control [3] 111% | GFP response vs DMSO [4] 105% | GFP response, % of DMSO [5] 111% | GFP response vs DMSO [6] 104% | GFP response relative to DMSO [7] 96.2% | GFP response vs DMSO [8] 100% | GFP response, % of DMSO [9] 104% | vesicle binding response [10] 165% | inhibition [11] 10.9% | superoxide response (% of plate) [12] 99.2% | aptamer binding inhibition [13] -2% | inhibition [15] 29.5% | response [16] -1.08% | binding (% of control) [17] 95.4% | inhibition [19] 3% | differentiation response [20] -18%

CN1CCN2c3ccccc3Cc3ccccc3C2C1 (centres undefined)
101%: GFP response, % of DMSO [9, 22]
inactive: percent of DMSO control GFP [1] 90.2% | percent response of DMSO control [3] 118% | GFP response vs DMSO [4] 94.6% | GFP response, % of DMSO [5] 107% | GFP response vs DMSO [6] 99.3% | GFP response relative to DMSO [7] 95% | GFP response vs DMSO [8] 100% | GFP response, % of DMSO [9] 99.1% | vesicle binding response [10] 183% | inhibition [11] 8.4% | superoxide response (% of plate) [12] 99.6% | aptamer binding inhibition [13] 2% | response [14] 4.6% | inhibition [15] 36.1% | response [16] -3.99% | binding (% of control) [17] 95.6% | efflux inhibition (fraction of control) [18] -0.13 | inhibition [19] 3% | differentiation response [20] -0.82%
100%: GFP response vs DMSO [6, 22]
active: GFP response vs DMSO [2] 146%
98.4%: GFP response vs DMSO [6, 21]
94.8%: GFP response, % of DMSO [9, 21]
97.2%: GFP response relative to DMSO [7, 23] | GFP response relative to DMSO [7, 24]
61.8%: double positive events [10]

CCOC(=O)C(Cc1cc(C(C)=O)ccc1OC(C)C)C(=O)OCC
102%: GFP response vs DMSO [6, 22]
inactive: percent of DMSO control GFP [1] 93% | percent response of DMSO control [3] 110% | GFP response vs DMSO [4] 85.3% | GFP response, % of DMSO [5] 89.1% | GFP response vs DMSO [6] 101% | GFP response relative to DMSO [7] 97.7% | GFP response vs DMSO [8] 99.5% | GFP response, % of DMSO [9] 96.4% | vesicle binding response [10] 151% | inhibition [11] -1.3% | superoxide response (% of plate) [12] 91% | aptamer binding inhibition [13] 4% | response [14] -7.47% | inhibition [15] 47% | response [16] -8.56% | binding (% of control) [17] 99.8% | efflux inhibition (fraction of control) [18] -0.09 | inhibition [19] 10% | differentiation response [20] 4.09%
98.3%: GFP response, % of DMSO [9, 21]
58.5%: double positive events [10]
95%: GFP response relative to DMSO [7, 23]
101%: GFP response vs DMSO [6, 21]
active: GFP response vs DMSO [2] 142%
96.8%: GFP response, % of DMSO [9, 22]
99.5%: GFP response relative to DMSO [7, 24]
